G9a inh – qHTS Assay for Inhibitors of Histone Lysine Methyltransferase G9a; hit rate 8.8% among 350,000; G9a H3K9 monomethylation, AlphaScreen, 2 h; Potency, µM (doses to about 102 µM), without a hit: at the top dose activity, negative = inhibition, hits mostly inhibitors; further: on the % scale 0 is the no-effect control and ±100 the full control effect; nearly all actives have a fitted effect of over 75% in size
Target sequence (Q96KQ7 913-1193 limits assumed): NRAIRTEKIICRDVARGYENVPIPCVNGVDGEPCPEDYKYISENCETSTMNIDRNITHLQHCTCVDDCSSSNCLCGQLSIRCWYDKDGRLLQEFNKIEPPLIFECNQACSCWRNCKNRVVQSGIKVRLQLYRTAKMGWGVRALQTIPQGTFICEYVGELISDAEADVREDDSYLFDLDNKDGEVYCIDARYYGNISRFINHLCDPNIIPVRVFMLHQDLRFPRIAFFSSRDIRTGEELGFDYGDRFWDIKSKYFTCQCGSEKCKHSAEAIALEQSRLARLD
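Readings reflect AlphaScreen signal from monomethyl-H3K9 antibody detection. HMT at 20 nM; substrate b-H3K9 500 nM; cofactor SAM 20 uM; 2 h RT reaction; compounds tested as titrations in qHTS with 15 min preincubation.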
Sfp PPTase inh – qHTS Assay for Inhibitors of Bacillus subtilis Sfp phosphopantetheinyl transferase (PPTase); 4'-phosphopantetheinyl transferase ffp (Bacillus subtilis), Q9F4F7; Biochemical Sfp PPTase activity, qHTS; Potency, µM, without a hit: largest response in the series, negative = inhibition, hits mostly inhibitors; hit rate 3.5% among 310,000; AID 1490, 2009;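 further: the enzyme is Sfp with the accession as filed and its product quenches rhodamine fluorescence; 0% = enzyme reaction without inhibitor and -100% = no enzyme wells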
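Buffer: 50 mM Hepes-Na pH 7.6, 10 mM MgCl2, 0.01% Nonidet P-40, 0.01% BSA. Enzyme 15 nM, pre-exposed to compound 15 min; substrates then added and fluorescence change tracked over 30 min.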
12-LOX inh – Primary qHTS assay for inhibitors of human arachidonate 12S-lipoxygenase (ALOX12): Round 2. Polyunsaturated fatty acid lipoxygenase ALOX12 (Homo sapiens), P18054. purified 12hLO, xylenol orange hydroperoxide absorbance. Potency, µM (series often up to 108 µM), for the others: at the highest dose activity change, negative = inhibition, usual class: inhibitors. hit rate 1.1% among 580,000; further: on the % scale 0 is the no-effect control and ±100 the full control effect
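Hydroperoxide product was detected by ferrous iron/xylenol orange as the 573 to 405 nm absorbance ratio. Arachidonic acid at 40 uM (final) was turned over for 30 min at room temperature by 150 nM human 12hLO, pH 7.0 Hepes buffer, after 15 min compound preincubation.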
JMJD2A Tudor – qHTS Assay for Inhibitors of JMJD2A-Tudor Domain. AlphaScreen JMJD2A-Tudor / H3K4me3 peptide binding. hit rate 4.4% among 390,000. Lysine-specific demethylase 4A (Homo sapiens), O75164. Potency, µM (top dose mostly 114 µM), for inactives: at the highest dose activity change, negative = inhibition, hits mostly inhibitors; further: on the % scale 0 is the no-effect control and ±100 the full control effect; nearly all actives have a fitted effect of over 50% in size
HP1b chromo inh – HTS for Inhibitors of HP1-beta Chromodomain Interactions with Methylated Histone Tails | Chromobox protein homolog 1 (Homo sapiens), P83916 | AlphaScreen HP1-beta / biotin-H3K9me3 peptide binding | Potency, µM (highest dose often 114 µM), inactives show top-dose activity change, negative = inhibition, actives largely listed as inhibitors | hit rate 0.56% among 390,000 | AID 540317, 2011; further: nearly all actives have a fitted effect of over 70% in size
Target sequence (P83916 whole entry, looked up): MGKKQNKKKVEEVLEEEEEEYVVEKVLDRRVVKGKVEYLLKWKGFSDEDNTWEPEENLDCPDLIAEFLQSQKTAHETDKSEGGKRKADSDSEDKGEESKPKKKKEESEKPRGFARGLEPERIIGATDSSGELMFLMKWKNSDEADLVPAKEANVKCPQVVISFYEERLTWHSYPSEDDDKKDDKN
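AlphaScreen: HP1-beta (50 nM) preformed 30 min with biotin-H3(1-18)K9me3 peptide (50 nM) in PBS pH 7.4, 0.01% Tween-20. Compound added for 30 min at RT, then streptavidin donor/nickel chelate acceptor beads (10 ug/mL) for 30 min.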
BAZ2B inh – qHTS Assay for Inhibitors of BAZ2B; AlphaScreen BAZ2B-H3K14Ac peptide displacement; Potency, µM (highest dose often 114 µM), without a hit: at the top dose activity change, negative = inhibition, usual class: inhibitors; hit rate 4.4% among 360,000; AID 504333, 2011; further: on the % scale 0 is the no-effect control and ±100 the full control effect; nearly all actives have a fitted effect of over 60% in size
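AlphaScreen displacement of biotin-H3(5-23)K14Ac peptide (50 nM final) from BAZ2B (50 nM final) in PBS pH 7.4, 0.01% Tween-20; complex preformed 30 min RT, then compounds (top 110 uM) 30 min RT, beads 20 min dark.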
Numbers without * were called inactive; u = inconclusive; x = not tested or not shown; [ ] = another dose, or the depositor's remark. An excerpt weighted towards active compounds, which were near 8.7% of everything screened. The call rests on the fitted dose curve; in most records, active means well fitted curve in the direction sought with a large enough effect; inconclusive means small, poorly fitted or top-dose-only effect, or another doubt; inactive means no such curve, though single readings can be large; an effect the other way counts as inactive or inconclusive. Potency means the concentration at half of the fitted maximal effect.

SMILES	G9a inh	Sfp PPTase inh	12-LOX inh	JMJD2A Tudor	HP1b chromo inh	BAZ2B inh
COCC1CN(C)CC12CCN(Cc1ccc(F)c(Cl)c1)CC2 (stereo unspecified)	x	x	8%	x	x	x
Cc1cc(NC(=O)C(C)Sc2nnc3c(Cl)cc(Cl)cn23)on1 (stereo unspecified)	x	x	29%	x	x	x
COc1ccc(-c2cc(N3CCN(C(=O)c4ccc(C)cc4C)CC3)n[nH]2)cc1	x	x	-11%	x	x	x
COc1ccc(C(=O)c2sc(Nc3ccc(NC(C)=O)cc3)nc2C)cc1	u	-15%	-26%	-20%	9%	15%
Cc1cccc2sc(NC(=O)C3CCCO3)nc12 (stereo unspecified)	18%[59 µM]	27%	13%	-7%	4%	-3%
CN1CC(=O)N(c2ccc(Cl)cc2)Cc2c1ncnc2N1CCCCC1	x	x	29%	x	x	x
CCC(=O)N1CCC2(CC1)NCCc1c2[nH]c2ccccc12	x	x	30%	x	x	x
O=C(CSc1n[nH]c(-c2ccccc2)n1)Nc1cccc(C(=O)Nc2cccc(C(F)(F)F)c2)c1	x	x	1%	x	x	x
Cc1cn2c(=O)cc(COC(=O)CSc3ccccc3)nc2s1	x	x	30%	x	x	x
Cn1c(=O)[nH]c(=O)c2c1nc(NN)n2CCOc1ccccc1	11µM*	25µM*	0%	u	9%	-35%
Cc1cc(C)c(OCC(=O)OCC(=O)NC2CCCCCCC2)c(C)c1	-12%[0.501 µM]	10%	-5%	16%	39%	0%
CCOc1ccc2nc(N=NC3=C(O)CC(C)(C)CC3=O)sc2c1	u	-16%	1%	u	u	45µM*
CCCCc1ccc(NC(=O)CN2C(=O)NC(c3ccc(Cl)cc3)C3=C2COC3=O)cc1 (stereo unspecified)	x	x	-15%	x	x	x
Cc1ccc(C(OCC(O)CNCc2ccc(F)cc2)c2ccccc2)cc1 (stereo unspecified)	u	u	u	79µM*	-34%	40µM*
O=C(NC1=NCCS1)c1ccc(OCC2CCCO2)cc1 (stereo unspecified)	-28%[59 µM]	18%	16%[57.4 µM]	-12%	5%	0%
COc1ccc(C(=O)Nc2cc(NC(=O)c3ccc(Br)o3)ccc2OC)cc1	x	x	-25%	x	x	x
CC(C)Oc1cccc(C(=O)NC(=S)Nc2cccc(C(F)(F)F)c2)c1	x	-14%	u	-22%	29%	0%
O=C(CN1C(=O)c2ccccc2C1=O)Nc1ccccc1C(F)(F)F	21%	3%	3%	-15%	27%	-6%
O=C1C=C(NCCc2cc(Br)c(O)c(Br)c2)C(=O)c2ncccc21	x	x	35µM*	28µM*	32µM*	x
Cn1cc(SCC(=O)Nc2nccs2)c2ccccc21	6%[59 µM]	-8%	u	-24%	15%	-2%
Cc1nnc(NC(=O)C2CCN(S(=O)(=O)c3cc([N+](=O)[O-])ccc3Cl)CC2)o1	u	x	-28%	10µM*	27%	16µM*
CN(CC(=O)Nc1ccccc1Cl)C(=O)COC(=O)c1cc(S(=O)(=O)N(C)C)ccc1N1CCCC1	-33%	x	-17%	-18%	8%	-13%
S=c1[nH]nc(-c2ccc(Cl)cc2)n1-c1cccnc1	10µM*	-18%	u	8.9µM*	42%	-16%
O=C1CSC(c2ccccc2F)N1CCN1CCCCC1 (stereo unspecified)	79µM*	4%	0%	-12%	35%	-37%
CN1C(=O)CC(=O)N(C)c2cc(S(=O)(=O)N(C)Cc3ccccc3)ccc21	u	89µM*	u	-28%	u	-5%
SMILES	G9a inh	Sfp PPTase inh	12-LOX inh	JMJD2A Tudor	HP1b chromo inh	BAZ2B inh
COc1ccccc1CN1CCC(N2Cc3cnc(C)n3C2=O)CC1	x	x	14%[176 µM]	x	x	x
O=C(NCc1ccccc1)N1CC(Oc2ccc(-c3nc(-c4ccccc4)no3)cc2)C1	x	x	3%	x	x	x
Cc1ccc(CSCC2Nc3ccc(C(=O)N4CCN(c5cccc(C)c5)C(C)C4)cc3NC2=O)cc1 (stereo unspecified)	7.1µM*	50µM*	x	x	x	-30%[57.1 µM]
CCn1c(=S)[nH]c2sc3c(c2c1=O)CCCC3	x	2%	u	-16%	5%	-2%
COc1ccc(CNC(=O)N2CCC(OC3CCN(S(C)(=O)=O)CC3)CC2)cc1	x	x	32%	x	x	x
CCCCCC(=O)N1C[C@H](n2cc(-c3ccc(F)cc3)nn2)[C@@H](O)C[C@@H]1c1ccc(Cl)cc1	x	x	-15%	x	x	x
COc1ccccc1COCC(O)CNCC1(N2CCCCC2)CCCCC1 (stereo unspecified)	4.5µM*	-22%	u	1.8µM*	u	u
C[C@@H]1NC(=O)c2cc([N+](=O)[O-])cc(I)c2OCC[C@@H](C(N)=O)NC(=O)[C@H](CCC(=O)O)NC1=O	28µM*	-8%	x	x	x	u
CC(C)(C)c1ccc(-c2nnc3sc(-c4ccncc4)nn23)cc1	2.5µM*	-26%	-13%	-20%	-20%	11%
CC(NC(=O)CSc1nnc(-c2nn(Cc3ccccc3)c(=O)c3ccccc23)o1)c1ccccc1 (stereo unspecified)	x	x	0%	x	x	x
COc1ccc(C(CC(=O)N2CCCCC2)c2c(OC)cc(OC)c3c(-c4ccccc4)cc(=O)oc23)cc1 (stereo unspecified)	-2%[12.7 µM]	-11%	40µM*	50µM*	-17%	45µM*
C/C(=N\NC(=S)Nc1ccc(F)cc1)C1CC1	u	45µM*	u	28µM*	15%	-35%
CC(=O)N1CCCC(C(=O)N2CCC(Cc3noc(C)n3)CC2)C1 (stereo unspecified)	x	x	55%	x	x	x
CCN(CC)Cc1cnc2c(C(=O)N(C)CCc3ccccn3)cnn2c1	x	x	25%	x	x	x
COc1ccc(NC(=S)NNc2ccc(S(=O)(=O)Nc3ccccc3C(=O)O)cc2[N+](=O)[O-])cc1	x	79µM*	7.9µM*	u	11µM*	7.1µM*
CCN(CC(=O)Nc1c(F)cccc1F)C(=O)/C=C/c1ccc2ccccc2n1	7.1µM*	x	32µM*	3.5µM*	-89%	8.9µM*
COc1ccc(CCC(=O)N2CCC(Cc3nc(-c4ccccc4)no3)CC2)cc1	x	x	16%	x	x	x
Fc1ccc(NC(=S)NC2CC2)cc1	x	x	1%	x	x	x
CC(C)Oc1ccc(C(=O)Nc2cccc(-c3nc4ccccc4o3)c2)cc1	x	x	12%	x	x	x
Cc1nn(C(C)C(=O)NC2C(=O)N3C(C(=O)O)=C(CSc4nnnn4C)CSC23)cc1Cl (stereo unspecified)	u	79µM*	0%	-21%	41%	u
Cc1nc(Cc2nnc(SCC(=O)N3CCN(c4ccccc4)CC3)o2)cs1	45µM*	x	u	-14%	15%	-2%
Cc1ccc(NC(=O)CN2C(=O)S/C(=C\c3cc(C)n(-c4ccc(C(=O)O)cc4)c3C)C2=O)cc1	x	8%	u	u	2%	50µM*
CC(C)(C)NC(=O)Cn1c(SCC(N)=O)nc2ccccc21	-7%[0.0925 µM]	5%	0%	20µM*	-9%	8%
CC1CCCN(C(=O)C2CCN(CCCc3ccccc3)CC2)C1 (stereo unspecified)	16µM*	u	u	3.5µM*	u	u
N#Cc1cccc(S(=O)(=O)N2CC(C(=O)NC3CCCCC3)C3(CCOCC3)C2)c1 (stereo unspecified)	x	x	29%	x	x	x
CCOC(=O)CNC(=O)CSc1cn(CC(=O)N(CC)CC)c2ccccc12	x	x	4%	x	x	x
